Measured values reported in PubChem BioAssay (NCATS).
Inconclusive results are not listed. Activity calls are given as the source filed them. Unless noted, calls come from the whole dose curve; as a rule, active = well fitted curve in the direction sought with a large enough effect; inconclusive = small, poorly fitted or top-dose-only effect, or another doubt; inactive = no such curve, though single readings can be large; an effect the other way counts as inactive or inconclusive.

What was measured:
[1] = Cell Viability - Hek293 (AID 427;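 active = compounds whose dose-response curve shows a full or clear partial loss of cell viability, called from curve shape rather than a numeric limit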;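 note: potency is the fitted concentration of half-maximal effect; cells exposed to compound for 40 hours at 37 °C before reading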); details: qHTS
Summary of the method: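 HEK293 cells in complete medium were exposed to compound for 40 hr at 37 °C, then cellular ATP was read by CellTiter-Glo luminescence. Data were normalized to DMSO (basal) and 100 uM tamoxifen (100% inhibition), and AC50 came from Hill fits.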

[2] = Cell Viability - HepG2 (AID 433; calls by dose curve;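 note: potency is the fitted concentration of half-maximal effect; potency for ATP loss meaning cytotoxicity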); details: qHTS
Summary of the method: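 Cytotoxicity is scored as loss of intracellular ATP in HepG2 cells exposed to compounds for 40 h. Concentration-response curves, normalized to DMSO and 100 uM tamoxifen, give AC50 values.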

[3] = Cell Viability - MRC5 (AID 434; calls by dose curve;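 note: potency is the fitted concentration of half-maximal effect; potency reflects cytotoxicity seen as loss of intracellular ATP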); details: MRC5 lung fibroblast viability, qHTS
Summary of the method: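 ATP luminescence read-out (CellTiter-Glo, 20 min RT) after 40 hr, 37 °C compound exposure of 1500 MRC5 cells/well. Data normalized to DMSO (basal) and 100 uM tamoxifen (100% inhibition); AC50 from standard Hill equation.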

[4] = Cell Viability - SK-N-SH (AID 435; calls by dose curve;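 note: potency is the fitted concentration of half-maximal effect; compound exposure lasted 40 h at 37 °C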); details: SK-N-SH neuroblastoma cell viability qHTS
Summary of the method: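 Cells seeded at 1500 per well and incubated 5 hr at 37 °C. Compound added, then 40 hr at 37 °C. CellTiter-Glo added, 20 min at room temperature, luminescence read.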

[5] = molecular target: Mitogen-activated protein kinase 10 (Mus musculus) (UniProt Q61831); assay: JNK3 AlphaScreen Assay (AID 530; active = well fitted curve in either direction with a large enough effect, not every such curve was filed as active;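 note: kinase came from lysate of stimulated human HepG2 cells; signal reports phosphorylation of biotinylated GST-cJun 1-79 at Ser73 with 10 µM ATP; % is set by controls: 0 for no effect and ±100 for the full control effect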); details: JNK3 lysate, c-Jun phosphorylation; series mostly up to 57.1 µM
Summary of the method: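 HepG2 lysate (IL-1b/TNFa pre-activated) + biotin-GST-cJun 1-79 + anti-pSer73 cJun; cpd titration, 15 min RT; ATP 10 uM start; Tris pH 7.6, MgCl2, DTT, vanadate; beads in EDTA buffer; AlphaScreen.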

[6] = Cell Viability - NIH 3T3 (AID 541); details: NIH 3T3 cell viability, qHTS; activity change, negative = cytotoxicity: at 92.2 µM (top of the series);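 note: plate controls were DMSO alone for no effect and tamoxifen positive control for full effect; nearly all actives have a fitted effect of over 25% in size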
Summary of the method: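 In this cytotoxicity screen, acute toxicity is scored as an ATP drop measured by CellTiter-Glo in NIH 3T3 fibroblasts following a 40 hr, 37 °C incubation with compound.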

[7] = Cell Viability - HUV-EC-C (AID 542); details: HUV-EC-C endothelial cell viability, qHTS; series mostly up to 92.2 µM; note: % is set by controls: 0 for no effect and ±100 for the full control effect; nearly all actives have a fitted effect of over 35% in size
Summary of the method: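 Concentration-dependent ATP loss in HUV-EC-C cells is the measure. Exposure lasts 40 hr at 37 °C; luminescence follows CellTiter-Glo addition, and Hill fits give AC50.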

[8] = Cell Viability - SH-SY5Y (AID 544); details: SH-SY5Y neuroblastoma cell viability; viability change, negative = cytotoxic: at 92.2 µM (top of the series); note: nearly all actives have a fitted effect of over 55% in size
Summary of the method: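 Quantitative HTS in SH-SY5Y neuroblastoma cells, 40 hr treatment at 37 °C, ATP content by luciferase luminescence; AC50 from Hill fits.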

[9] = Cell Viability - Renal Proximal Tubule (AID 545); details: renal proximal tubule cells viability; series mostly up to 91.7 µM; note: nearly all actives have a fitted effect of over 40% in size
Summary of the method: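 Cytotoxicity is scored as a concentration-dependent drop in cellular ATP in primary rat renal proximal tubule cells exposed for 40 hr. AC50 derives from Hill modelling.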

[10] = Cellular Toxicity (caspase-3) HepG2 (AID 654); details: HepG2 caspase-3 activation, luminescence, 0% = DMSO only, 100% = tamoxifen; series mostly up to 92.2 µM;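 note: cells exposed to compound for 16 hours before reading; 0% = DMSO alone and 100% = caspase signal from 100 µM tamoxifen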
Summary of the method: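 Concentration-response AC50 values reflect caspase-3/7 induction in HepG2 cells after 16 hours of compound exposure, quantified by luminescence from liberated aminoluciferin and referenced to 100 uM tamoxifen as full stimulation.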

[11] = Cellular Toxicity (caspase-3) HUV-EC-C (AID 656); details: HUV-EC-C cells, caspase-3 activation (apoptosis), vehicle = 0, 100 µM tamoxifen = 100%; series mostly up to 92.2 µM
Summary of the method: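 Read-out: luminescence proportional to caspase 3/7 activity, measured 20 min after adding Caspase-Glo 3/7 reagent. Cells (HUV-EC-C) had received compound for 16 hr at 37°C. Increases relative to DMSO and 100 uM tamoxifen gave concentration-response AC50 values.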

[12] = Cellular Toxicity (caspase-3) SHSY5Y (AID 657); details: SH-SY5Y caspase-3 activation, DMSO zero, 10 µM staurosporine = 100%; series mostly up to 91.7 µM
Summary of the method: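 Cells plated and incubated 5 h at 37 °C, dosed over a concentration range, incubated 16 h, then given Caspase-Glo 3/7 reagent for 1 h at room temperature before luminescence reading. Staurosporine (10 uM) defined full stimulation.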

[13] = Cellular Toxicity (caspase-3) BJ (AID 658); details: BJ fibroblasts, luminescence, normalized: DMSO 0%, staurosporine 100%; series mostly up to 91.7 µM
Summary of the method: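 qHTS, BJ fibroblasts, 1000 cells/well; 5 hr preincubation, 16 hr compound, 37 °C; Caspase-Glo 3/7 reagent, 1 hr RT; luminescence. DMSO = 0%, 10 uM staurosporine = 100%. Hill-equation AC50.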

[14] = Cellular Toxicity (caspase-3) MRC-5 (AID 659); details: MRC-5 cells, luminescence, normalized: DMSO 0%, 10 µM staurosporine 100%; series mostly up to 91.7 µM
Summary of the method: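 MRC-5 fibroblasts, 1500/well; 16 h cpd, 37 °C; Caspase-Glo 3/7, 1 h RT; lumi read. Norm: DMSO = 0%, 10 uM staurosporine = 100%. Hill-fit AC50 from qHTS conc-response.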

[15] = Cellular Toxicity (caspase-3) Mesangial (AID 660); details: mesangial cells, normalized: DMSO 0%, 100 µM tamoxifen 100%; series mostly up to 91.7 µM;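 note: cells exposed to compound for 16 h before the caspase read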
Summary of the method: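 AC50 values come from Hill-equation fits of caspase 3/7 activation, measured as Caspase-Glo luminescence in human glomerular mesangial cells exposed to compound for 16 h at 37 °C; 100% set by 100 uM tamoxifen.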

[16] = Cellular Toxicity (caspase-3) SK-N-SH (AID 661); details: SK-N-SH caspase-3 activation, qHTS; series mostly up to 91.7 µM
Summary of the method: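 Apoptosis readout in SK-N-SH neuroblastoma: Caspase-Glo 3/7 luminescence following 16 hr treatment in complete culture medium. Normalization used DMSO and 10 uM staurosporine controls.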

[17] = Cellular Toxicity (caspase-3) H-4-II-E (AID 663); details: H-4-II-E rat hepatoma; Potency: caspase-3 activation; series mostly up to 92.2 µM;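 note: cells exposed to compound for 16 hr before readout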
Summary of the method: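 H-4-II-E rat hepatoma, 1500 cells/well, 5 hr settle at 37 °C; compound 16 hr, 37 °C, complete medium; Caspase-Glo 3/7, 20 min RT; luminescence. DMSO = 0%, 100 uM tamoxifen = 100%; Hill-equation AC50.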

[18] = Cellular Toxicity (caspase-3) Hek293 (AID 664); details: HEK293 caspase-3 activation, DMSO = 0%, 100 µM tamoxifen = 100%; at 92.2 µM (top of the series);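 note: cells exposed to compound for 16 h at 37 °C before readout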
Summary of the method: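 Apoptosis readout: Caspase-Glo 3/7 signal in human HEK293 cells following 16-hour compound incubation. Responses scaled between DMSO baseline and 100 uM tamoxifen.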

[19] = Cellular Toxicity (caspase-3) N2a (AID 665); details: N2a cells, luminescence, normalized: DMSO 0%, 10 µM staurosporine 100%; series mostly up to 92.2 µM;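 note: compound exposure lasted 16 h at 37 °C before readout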
Summary of the method: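 Concentration-response qHTS: compound-induced caspase-3/7 luminescence in N2a cells (16 h, 37 °C), relative to DMSO and 10 uM staurosporine controls; AC50 obtained using the standard Hill equation.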

[20] = Cellular Toxicity (caspase-3) NIH 3T3 (AID 666); details: NIH 3T3 caspase-3 activation, apoptosis/toxicity; series mostly up to 92.2 µM;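 note: caspase signal read after 16 h compound exposure; 0% = DMSO basal and 100% = 100 µM tamoxifen stimulation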
Summary of the method: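 Activity: caspase-3/7 induction, NIH 3T3 cells, 16 hr treatment at 37°C, luminescent Caspase-Glo detection; AC50 via Hill equation.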

Nc1c(Br)cc([N+](=O)[O-])cc1[N+](=O)[O-]
inactive: Potency [1] > 92 µM | Potency [2] > 92 µM | Potency [3] > 92 µM | Potency [4] > 92 µM | Potency [5] | Potency [6] | Potency [7] | Potency [8] | outcome [9] | outcome [10] | outcome [11] | outcome [12] | outcome [13] | outcome [14] | outcome [15] | Potency [16] | Potency [17] | caspase-3 activation [18] 4.97% | outcome [19] | Potency [20]
